nsP2pro inh – blocks chikungunya virus nsP2 protease peptide cleavage; Q8JUX6; FRET peptide cleavage, nsP2pro, fluorescence 1 h; AID 1964107; Potency, µM (top dose mostly 24.9 µM), inactives show at the highest dose activity change, negative = inhibition, actives largely listed as inhibitors; actives 1.1% (n = 31,000); note: nearly all actives have a fitted effect of over 60% in size
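Enzyme 150 nM, substrate 2.5 uM (both final); Tris-HCl 10 mM pH 8.0 + 0.01% Tween 20; cpd up to 25 uM, 7 pts; 15 min preinc., 1 h RT; fluorescence ex 525/em 598.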
CHIKV nsP2 cell – secondary cell-based test for CHIKV nsP2 protease inhibitors | actives 10% (n = 450) | shares compounds with nsP2pro inh | Potency, µM (titrated, usually from 51.1 µM), inactives show at the top dose activity change, negative = inhibition, usual class: inhibitors | cell-based CHIKV nsP2 protease reporter assay | AID 1964100; note: nearly all actives have a fitted effect of over 70% in size
CHIKV NSP2 FL – inhibits full-length CHIKV NSP2 enzyme. Full-length CHIKV NSP2 protease enzymatic counterscreen. Potency, µM (top dose mostly 50.7 µM), for inactives: at the highest dose activity change, negative = inhibition, actives largely listed as inhibitors. AID 1964101. shares compounds with nsP2pro inh. actives 39% (n = 410); note: nearly all actives have a fitted effect of over 65% in size
Furin counter – selectivity counter-screen for CHIKV nsP2 protease inhibitors: human furin; shares compounds with nsP2pro inh; Recombinant human furin enzymatic counterscreen, fluorogenic substrate; Potency, µM (top dose mostly 50.6 µM), for the others: top-dose activity change, negative = inhibition, hits mostly inhibitors; actives 6% (n = 410)
Target sequence (P09958 whole entry, looked up): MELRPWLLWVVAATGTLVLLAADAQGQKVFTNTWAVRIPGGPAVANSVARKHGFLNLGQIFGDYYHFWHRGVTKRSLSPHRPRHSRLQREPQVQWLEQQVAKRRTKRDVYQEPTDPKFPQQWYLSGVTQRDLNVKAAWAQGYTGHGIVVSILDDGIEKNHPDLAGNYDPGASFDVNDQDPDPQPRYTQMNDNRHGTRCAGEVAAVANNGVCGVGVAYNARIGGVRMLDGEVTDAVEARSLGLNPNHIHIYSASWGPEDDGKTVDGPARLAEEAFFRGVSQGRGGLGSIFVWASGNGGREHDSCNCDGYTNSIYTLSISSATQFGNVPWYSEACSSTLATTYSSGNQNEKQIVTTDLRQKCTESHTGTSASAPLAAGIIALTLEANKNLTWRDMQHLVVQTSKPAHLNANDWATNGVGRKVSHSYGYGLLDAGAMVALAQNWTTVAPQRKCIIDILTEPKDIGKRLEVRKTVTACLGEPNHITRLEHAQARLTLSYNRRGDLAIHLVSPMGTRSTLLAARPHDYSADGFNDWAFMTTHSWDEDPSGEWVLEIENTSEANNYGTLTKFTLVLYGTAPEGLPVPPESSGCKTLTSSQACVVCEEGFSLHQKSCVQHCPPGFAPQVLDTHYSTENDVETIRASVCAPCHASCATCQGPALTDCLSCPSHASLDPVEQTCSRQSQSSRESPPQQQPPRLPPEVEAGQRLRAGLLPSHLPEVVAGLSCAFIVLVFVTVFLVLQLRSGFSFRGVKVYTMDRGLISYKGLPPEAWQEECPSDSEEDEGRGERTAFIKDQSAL
NS23 peptide cs – blocks CHIKV nsP2 protease cleavage of endogenous NS2/3 peptide | shares compounds with nsP2pro inh | Purified CHIKV nsP2 protease, endogenous NS2/3 peptide cleavage | actives 34% (n = 410) | AID 1964103 | Potency, µM (series often up to 51 µM), inactives show top-dose activity change, negative = inhibition, actives largely listed as inhibitors; note: nearly all actives have a fitted effect of over 55% in size
Papain counter – papain protease inhibition, counterscreen for nsP2pro inhibitors; Potency, µM (titrated, usually from 51 µM), inactives show top-dose activity change, negative = inhibition, actives largely listed as inhibitors; purified papain protease activity, enzymatic inhibition; actives 5% (n = 410); shares compounds with nsP2pro inh
nsP2pro conf qHTS – CHIKV nsP2 protease inhibition, confirmatory qHTS; AID 1964105; CHIKV nsP2 protease enzymatic activity, qHTS; Potency, µM (titrated, usually from 25.5 µM), without a hit: at the top dose activity change, negative = inhibition, actives largely listed as inhibitors; shares compounds with nsP2pro inh; actives 43% (n = 410); note: nearly all actives have a fitted effect of over 75% in size
HCV NS3 4A cs – selectivity counter-screen for CHIKV nsP2 protease inhibitors: HCV NS3/4A. shares compounds with nsP2pro inh. HCV NS3/4A protease biochemical counterscreen. Potency, µM (top dose mostly 50.9 µM), most hits filed as inhibitors. actives 20% (n = 410); note: nearly all actives have a fitted effect of over 55% in size
The depositor's hits bear a star; i = inactive; ? = inconclusive; [ ] = dose if it differs, or a comment. Shown is part of a subset that was picked to be rich in hits. Calls come from the whole dose curve. % is set by controls: 0 for no effect and ±100 for the full control effect; potency is the fitted concentration of half-maximal effect.

SMILES | nsP2pro inh | others
C=CCC/C=C/C#CCCCCCCCC[C@H]1C(=O)O[C@H](C)[C@@H]1O | ? | CHIKV nsP2 cell=?;CHIKV NSP2 FL=?;Furin counter=-9%[33.5 µM];NS23 peptide cs=-8%[33.5 µM];Papain counter=?;nsP2pro conf qHTS=?;HCV NS3 4A cs=i
CCOc1ccc2nc(N3CCCC(C(=O)Nc4c(C)cccc4C)C3)sc2c1 (stereo not drawn) | -9%
CN(C)c1cccc(-c2nccc(N3CCC(C(N)=O)CC3)n2)c1 | i
CN1C[C@H](C(=O)N[C@]2(C)O[C@@]3(O)[C@@H]4CCCN4C(=O)[C@H](Cc4ccccc4)N3C2=O)C=C2c3cccc4[nH]cc(c34)C[C@H]21 | ? | CHIKV nsP2 cell=9%;CHIKV NSP2 FL=?;Furin counter=-14%;NS23 peptide cs=13µM*;Papain counter=46%;nsP2pro conf qHTS=?;HCV NS3 4A cs=i
CC(C)(C)OC(=O)NCCOCCOCCOc1ccc(-c2no[n+]([O-])c2C#N)cc1 | -1%
Cc1ccc(S(=O)(=O)c2ccc([N+](=O)[O-])o2)cc1 | 0.56µM* | CHIKV nsP2 cell=?;CHIKV NSP2 FL=1.5µM*;Furin counter=-11%;NS23 peptide cs=4.6µM*;Papain counter=?;nsP2pro conf qHTS=0.56µM*;HCV NS3 4A cs=i
CCC1C(C)=NN=C(c2ccc(OC)c(OC)c2)c2cc(OC)c(OC)cc21 (stereo not drawn) | 1%
O=C(Nc1ccc(OC(F)(F)F)cc1)c1nc2ccccc2nc1N1CCCCC1 | ? | CHIKV nsP2 cell=37%
Cc1cc(=O)oc2c3c(ccc12)OCN(Cc1ccccc1Cl)C3 | 32%
O=C1CCC2(CCN(C(=O)c3ccoc3)CC2)CN1CC1CCCO1 (stereo not drawn) | 0%
Cc1ccccc1C(=O)Nc1ccc2c(c1)CCCN2C(=O)c1cccs1 | 41%
Cc1cc(-c2noc(CNC(=O)c3cc(-c4ccco4)[nH]n3)n2)no1 | 5µM* | CHIKV nsP2 cell=?;CHIKV NSP2 FL=-3%;Furin counter=-8%;NS23 peptide cs=-32%;Papain counter=0%;nsP2pro conf qHTS=-8%;HCV NS3 4A cs=10µM*
Cc1ccccc1Cn1nnc2c(=O)[nH]c(C3CCN(C(=O)c4ccc(F)cc4)CC3)nc21 | -20%
COc1cccc(-c2cc(C3CCN(C(=O)Nc4ccccc4C(F)(F)F)CC3)[nH]n2)c1 | i
O=S(=O)(c1ccccc1)c1nnn2c1nc(N1CCCCC1)c1ccccc12 | 0%
CCC(C)/C=C(C)/C=C/C1=CC2=C(Cl)C(=O)C(C)(OC(C)=O)C(=O)C2=CO1 (stereo not drawn) | ? | CHIKV nsP2 cell=-14%[33.5 µM];CHIKV NSP2 FL=?;Furin counter=-19%[33.5 µM];NS23 peptide cs=?;Papain counter=?;nsP2pro conf qHTS=?;HCV NS3 4A cs=i
Cc1cc(F)ccc1NC(=O)C1CCN(S(=O)(=O)c2ccc3c(c2)CCCC(=O)N3)CC1 | -16%
Cn1cc(C(=O)N2CCc3[nH]cnc3C2C2CCN(C(=O)C3CCOCC3)CC2)cn1 (stereo not drawn) | ? | CHIKV nsP2 cell=-2%;CHIKV NSP2 FL=6.5µM*;Furin counter=-7%;NS23 peptide cs=?;Papain counter=-2%;nsP2pro conf qHTS=?;HCV NS3 4A cs=9.2µM*
CC(C)CCNC(=O)C1CCCN(C2CCN(CCc3ccccc3)CC2)C1 (stereo not drawn) | 4%
O=C(c1cnccn1)N1C[C@@H]2OCC(=O)N(CC3CCCCC3)[C@@H]2C1 | -29%[39.2 µM]
CCOC(=O)C1=C(CN2CCCCC2)NC(=O)NC1c1cc(C)ccc1C (stereo not drawn) | -18%
O=c1oc2ccc3ccccc3c2cc1-c1nnc(Nc2cc(C(F)(F)F)ccc2Cl)s1 | -7%
C=CCc1cc(OC)c(OC(C)C(O)c2ccc(O)c(OC)c2)c(OC)c1 (stereo not drawn) | -1%
COC(=O)/C=C/C12COC(C)(C)C1C(O)C(OC(C)=O)C1(C)C2CCC2(C)C(c3ccoc3)OC(=O)C3OC321 (stereo not drawn) | ? | CHIKV nsP2 cell=5%[17.6 µM];CHIKV NSP2 FL=-8%[17.3 µM];Furin counter=-7%[17.3 µM];NS23 peptide cs=-15%[17.2 µM];Papain counter=5%[17.2 µM];nsP2pro conf qHTS=-4%[8.62 µM];HCV NS3 4A cs=i
O=C(NC1CCCCC1)N1Cc2[nH]cnc2C[C@H]1c1nc(-c2ccc(Cl)cc2)no1 | 4.5µM* | CHIKV nsP2 cell=56%;CHIKV NSP2 FL=33µM*;Furin counter=-9%;NS23 peptide cs=?;Papain counter=-9%;nsP2pro conf qHTS=10µM*;HCV NS3 4A cs=i
SMILES | nsP2pro inh | others
Cc1ccccc1CN1CCc2nc(N3CCN(c4ncccn4)CC3)ncc2C1 | 52%
Cc1nn(-c2ccc(C(F)(F)F)cc2)c(C)c1[C@@H]1C=C[C@@H](NC(=O)NC(C)C)C1 | 1.4µM* | CHIKV nsP2 cell=2.1µM*;CHIKV NSP2 FL=-4%;Furin counter=15µM*;NS23 peptide cs=19µM*;Papain counter=-1%;nsP2pro conf qHTS=2.6µM*;HCV NS3 4A cs=12µM*
CCN1CCN(c2ncc3c(n2)CCN(Cc2ccc(C)s2)C3)CC1 | 21%
CC[C@H](C)/C=C(C)/C=C/C1=CC2=CC(=O)[C@]3(C)OC(=O)[C@@H](C(C)=O)[C@@H]3C2=CO1 | ? | CHIKV nsP2 cell=2%[33.5 µM];CHIKV NSP2 FL=?;Furin counter=-22%[33.5 µM];NS23 peptide cs=?;Papain counter=41%[33.5 µM];nsP2pro conf qHTS=?;HCV NS3 4A cs=i
CCOc1ccccc1NC(=O)N(Cc1ccc(C)o1)C1CCN(C(C)=O)CC1 | -16%
CCOc1ccc(-c2nc(SCC(=O)Nc3ccc(C)c(C)c3)n3[nH]c(=O)cc3n2)cc1 | -26%
COc1cc(/C=C/C(=O)O[C@@H]2C[C@](O)(C(=O)O)C[C@@H](O)[C@H]2O)ccc1O | 17%
C/C1=C\CC[C@]2(C)O[C@@H]2[C@H](O)[C@H](C(C)C)[C@H](OC(=O)/C=C/c2ccccc2)C1 | 3%
CCCCN(CCCC)C(=S)[S-].CCCCN(CCCC)C(=S)[S-].[Zn+2] | 0.56µM* | CHIKV nsP2 cell=?;CHIKV NSP2 FL=0.23µM*;Furin counter=7.3µM*;NS23 peptide cs=1.6µM*;Papain counter=4.1µM*;nsP2pro conf qHTS=0.36µM*;HCV NS3 4A cs=i
CCOC(=O)c1ccc(NC(=O)CSc2nccn2Cc2ccc(OC)cc2)cc1 | -23%
O=S(=O)(NCc1ccccn1)c1ccc(Br)c2ccccc12 | 32%
CC(C)Cn1c(SCc2cccc(F)c2)nc2ccsc2c1=O | -8%
CCC1CC2C(C)=CC3CCCCC3C2(C)C2(OC(=O)C(C)(O)OC2=O)O1 (stereo not drawn) | -8%
C=C1[C@@H](C)[C@H]2[C@H](Cc3ccccc3)NC(=O)[C@]23OC(=O)/C=C/C(=O)CCC[C@@H](C)C/C=C/[C@H]3[C@@H]1O | 2.5µM* | CHIKV nsP2 cell=0.71µM*;CHIKV NSP2 FL=7.3µM*;Furin counter=-4%;NS23 peptide cs=8.2µM*;Papain counter=-12%;nsP2pro conf qHTS=1.1µM*;HCV NS3 4A cs=0.37µM*
Cc1ccc(CNC(=O)c2ccc(Cn3c(SCc4ccc(F)cc4)nc4cccnc43)cc2)o1 | ? | CHIKV nsP2 cell=-16%
C/C(CO)=C1/CCC23COC(C2)C(O)(C(=O)O)CCC13 (stereo not drawn) | -5%
O=C(NC1CCN(c2cc(-c3cccs3)[nH]n2)C1)c1cccnc1 (stereo not drawn) | -12%
COCCNC(=O)C(NC(=O)c1ccccc1)C1CCN(C(=O)C2CC2)CC1 (stereo not drawn) | 0%
C=C1CC[C@H]2[C@@](C)(CCC[C@@]2(C)C(=O)O)[C@@H]1CCC(C)CCO (stereo partly drawn) | -10%
COCC1CCCN(C(=O)c2cc(Cn3c(C)nc4ccccc43)[nH]n2)C1 (stereo not drawn) | 2%
CCNC(=O)N[C@@H]1C=C[C@@H](c2c(C)nn(-c3ccc(C(C)(C)C)cc3)c2C)C1 | -6%[39.2 µM]
CNc1oc(-c2c[nH]c3ccccc23)nc1C#N | i
C[C@@H]1O[C@@H](O[C@H]2CC[C@@]3(C)C(CC[C@@H]4C3CC[C@]3(C)[C@@H](C5=CC(=O)OC5)CC[C@]43O)C2)[C@H](O)[C@H](O)[C@H]1O (stereo partly drawn) | 16%[10 µM]
